{
  "source": "PubChem BioAssay (NCI)",
  "note": "The panel holds about 83,000 compounds, 20% with a hit somewhere; the sample as a whole holds those more often.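 Plates (96-well) were seeded with cells, treated with compound at one concentration, and incubated for 48 hours before percent growth was determined.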 Active and inactive are the calls of the source. The calls were made as follows: active = growth percent below 10; inactive = the rest.",
  "data": [
    {"system": "MDA-MB-468 breast", "experiment": "NCI-60 one-dose screen, 48 h (100 = growth as untreated, 0 = no growth, -100 = all killed)", "conditions": "10 µM unless noted", "values": [
      {"smiles": "C=CC(=O)Nc1ccc(Oc2nccc(Nc3nnc(-c4ccc(C)cc4)s3)n2)cc1", "growth": "111% (inactive)"},
      {"smiles": "COc1ccc(C/C(C)=C(\\c2ccc(OCCN3CCCCCC3)cc2)c2ccc(OC(=O)C3CCCCC3)cc2)cc1", "growth": "45% (inactive)"},
      {"smiles": "COc1cc(Cl)cc(-c2nn(-c3cccc(NC(=O)Nc4ccc(Cl)c(C(F)(F)F)c4)c3)cc2-c2ccncc2)c1", "growth": "-14.4% (active)"},
      {"smiles": "Cc1c(O)cc(-c2cnc(Nc3ccccc3)s2)c(O)c1C", "growth": "57.4% (inactive)"},
      {"smiles": "COc1c(CNC(=O)CCl)cc2[nH]c(C)cc2c1CNC(=O)CCl", "growth": "53.4% (inactive)"},
      {"smiles": "C=C1C(=O)O[C@H]2[C@H]1CC/C(CNC(=O)/C=C/c1ccc(Br)cc1)=C\\CC[C@@]1(C)O[C@@H]21", "growth": "-58.5% (active)"},
      {"smiles": "CS(=O)(=O)c1cccc(Nc2ncc3cc(-c4ccccc4Cl)ccc3n2)c1", "growth": "13.1% (inactive)"},
      {"smiles": "O=c1c(O)cccn1CCCNCCCN(CCCn1cccc(O)c1=O)CCCn1cccc(O)c1=O", "growth": "109% (inactive)"},
      {"smiles": "C=C1C(=O)O[C@H]2[C@H]1CC/C(CNC(=O)/C=C/c1ccc(Cl)cc1Cl)=C\\CC[C@@]1(C)O[C@@H]21", "growth": "-89.2% (active)"},
      {"smiles": "C[C@@H]1O[C@@H](O[C@@H]2C[C@H](c3ccc4c(c3O)C(=O)C3=C(C4=O)[C@@]4(O)C(=O)C[C@](C)(O)C[C@@]4(O)C=C3)O[C@H](C)[C@H]2O)C[C@H](O)[C@@H]1O", "growth": "106% (inactive)"},
      {"smiles": "NC(N)=N/N=C\\c1cccc(OCc2ccccc2)c1", "growth": "19.1% (inactive)"},
      {"smiles": "C=COCCCCCCCCCCCCCCCCCC", "growth": "103% (inactive)"},
      {"smiles": "C=C(C)[C@@H]1CCC[C@]2(C(=O)OC)CC[C@]3(C)[C@@H](CC[C@@H]4[C@@]5(C)CCCNC(C)(C)[C@@H]5CC[C@]43C)[C@@H]12", "growth": "65.3% (inactive)"},
      {"smiles": "CCOC(=O)c1ccc(Nc2sc(C(=O)c3cccc([N+](=O)[O-])c3)c(N)c2C#N)cc1", "growth": "4.24% (active)"},
      {"smiles": "CC(=O)c1cc(Cl)ccc1O", "growth": "97.5% (inactive)"},
      {"smiles": "N=C(N)c1ccc(-c2ccc(-c3ccc(Cl)cn3)s2)cc1", "growth": "-28.2% (active)"},
      {"smiles": "O=c1c(-c2nc3ccccc3[nH]2)cc2ccccc2n1Cc1cn(Cc2ccc(N3CCOCC3)cc2)nn1", "growth": "64.3% (inactive)"},
      {"smiles": "N#Cc1nn(-c2ccccn2)c(N)c1C#N", "growth": "116% (inactive)"},
      {"smiles": "Oc1c(Cl)cc(Cl)cc1CNc1nccnn1", "growth": "109% (inactive)"},
      {"smiles": "C1=C[C@H]2O[C@@H]1c1ccc3[nH]ccc3c12", "growth": "76.2% (inactive)"},
      {"smiles": "C[C@@H]1N=C(c2ccc(Cl)cc2Cl)Nc2nc3ccccn3c2C1=O", "growth": "53.9% (inactive)"},
      {"smiles": "Cc1nc2sccn2c1-c1csc(Nc2ccccc2Cl)n1", "growth": "19% (inactive)"},
      {"smiles": "COC(=O)c1cc(-c2ccc(S(C)(=O)=O)cc2)[nH]c1N/N=C/c1c(Cl)cccc1Cl", "growth": "15.7% (inactive)"},
      {"smiles": "COCCOC1=C(Cl)C(=O)c2ccccc2C1=O", "growth": "-5.01% (active)"},
      {"smiles": "O=C1C(Br)=CC2C1C1C3CCC3C2(Br)C12OCCO2", "note": "(configuration not stated)", "growth": "19.4% (inactive)"},
      {"smiles": "CCC(C)N(CCNc1cc(OC)cc2cccnc12)CCC(C)C", "note": "(configuration not stated)", "growth": "-24.8% (active)"},
      {"smiles": "O=S(=O)(NCCCNc1nccc(-c2[nH]c(-c3ccccc3)nc2-c2ccc(F)c(O)c2)n1)c1ccc(C(F)(F)F)cc1", "growth": "-8.61% (active)"},
      {"smiles": "C=C1C(=O)O[C@H]2[C@H]1CCC(/C=N/c1ncc(Br)cc1N)=C\\CC[C@@]1(C)O[C@@H]21", "growth": "-51% (active)"},
      {"smiles": "CCc1ccc(Nc2ncnc3c2cnn3-c2cccc(Br)c2)cc1", "growth": "91% (inactive)"},
      {"smiles": "Cc1cc(NC(=O)c2cnc(N3CCN(CCOCCOCCOCCOCCC(=O)N[C@H](C(=O)N4C[C@H](O)C[C@H]4C(=O)N[C@@H](C)c4ccc(-c5scnc5C)cc4)C(C)(C)C)CC3)cn2)c2ncccc2c1", "growth": "-57.9% (active)"},
      {"smiles": "COc1ccc(C(=O)/C=C/c2cccc(Nc3ccnc4cc(Cl)ccc34)c2)cc1", "growth": "-2.59% (active)"},
      {"smiles": "CCSc1oc(-c2ccccc2)nc1[P+](c1ccccc1)(c1ccccc1)c1ccccc1", "growth": "-37.6% (active)"},
      {"smiles": "N#Cc1c(-c2ccc(Cl)cc2)nc(SCC(=O)NC2=NN=C(c3ccccc3)CS2)[nH]c1=O", "growth": "47.7% (inactive)"},
      {"smiles": "NC(=O)Nc1ccc(-n2cnc3cc(-c4ccc(O)cc4)ccc32)cc1", "growth": "129% (inactive)"},
      {"smiles": "Cc1nc2scc(-c3ccc(Cl)cc3)n2c(=O)c1CCN1CCOCC1", "growth": "112% (inactive)"},
      {"smiles": "Cc1cnc(SCc2ccc(Cl)cc2Cl)nc1Nc1ccc(Cl)c(Cl)c1", "growth": "101% (inactive)"},
      {"smiles": "O=C(CN1C(=O)S/C(=C\\C(Cl)=C\\c2ccccc2)C1=O)NC1C=CS(=O)(=O)C1", "note": "(configuration not stated)", "growth": "-54.5% (active)"}
    ]}
  ]
}
